Test results published in PubChem BioAssay AID651650 (Sanford-Burnham Center for Chemical Genomics, 2012).

Target: Neuropilin-1 (Homo sapiens) (UniProt O14786)
Experiment: blockers of CendR peptide binding to NRP-1 – biochemical, FP and AlphaScreen panel, dose response (AID 651650)
Settings: NRP-1 b1b2 / RPARPAR peptide binding, FP or AlphaScreen; run 1, at 100 µM (top of the series)

Chain of Neuropilin-1 (Homo sapiens) (O14786 whole entry, looked up): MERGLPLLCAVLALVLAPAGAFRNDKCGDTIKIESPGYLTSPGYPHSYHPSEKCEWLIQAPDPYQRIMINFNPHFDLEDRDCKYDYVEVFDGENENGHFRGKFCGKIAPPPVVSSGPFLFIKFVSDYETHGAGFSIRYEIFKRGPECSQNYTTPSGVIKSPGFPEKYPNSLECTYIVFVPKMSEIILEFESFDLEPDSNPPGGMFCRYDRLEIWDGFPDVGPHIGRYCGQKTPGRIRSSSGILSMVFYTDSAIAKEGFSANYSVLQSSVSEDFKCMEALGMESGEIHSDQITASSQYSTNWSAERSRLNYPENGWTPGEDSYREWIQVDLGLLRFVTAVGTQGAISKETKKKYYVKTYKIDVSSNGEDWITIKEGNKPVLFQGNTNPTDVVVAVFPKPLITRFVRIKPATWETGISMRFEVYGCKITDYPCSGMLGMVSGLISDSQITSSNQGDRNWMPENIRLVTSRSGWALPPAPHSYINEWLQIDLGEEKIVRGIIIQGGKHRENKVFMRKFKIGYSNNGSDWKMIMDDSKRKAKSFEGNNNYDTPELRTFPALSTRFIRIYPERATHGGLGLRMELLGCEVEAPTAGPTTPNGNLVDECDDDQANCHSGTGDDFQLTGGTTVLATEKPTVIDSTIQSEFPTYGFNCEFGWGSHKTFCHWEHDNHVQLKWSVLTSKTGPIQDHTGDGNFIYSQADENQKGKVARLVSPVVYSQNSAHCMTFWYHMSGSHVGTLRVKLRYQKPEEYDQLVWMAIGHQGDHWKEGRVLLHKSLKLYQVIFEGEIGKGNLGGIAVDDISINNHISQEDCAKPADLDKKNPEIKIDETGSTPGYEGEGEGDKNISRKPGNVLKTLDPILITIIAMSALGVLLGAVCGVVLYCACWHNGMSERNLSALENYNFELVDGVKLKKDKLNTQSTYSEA

SMILES | inhibition
CCOC(=O)c1c(=O)n(O)c2ccc(OC)cc2[n+]1[O-] | -2.72%
O=C(NNC(=O)c1csc(N2CCOCC2)n1)c1ccc(=O)[nH]c1 | 39.8%
CCC1CCCCN1C(=S)Nc1ccc(OC(F)F)cc1 (stereo not drawn) | 69.3%
COc1ccc(C2CC(O)(c3ccccc3)Oc3cc(OC)ccc32)cc1 (stereo not drawn) | 7.29%
CC(C)C(N)c1csc(NC(=O)Nc2cccc(C(F)(F)F)c2)n1 (stereo not drawn) | 28.7%
COc1ccc(NC(=O)CN(C)CC(=O)Nc2cccc(F)c2)cc1Cl | 71.1%
COc1ccc(Cl)cc1NC(=O)C(C)N1CCc2ccccc21 (stereo not drawn) | 82.6%
CCO[C@@H]1OC(C(=O)NCc2ccccc2)=C[C@H](c2ccc(Br)cc2)[C@H]1CCCO | 102%
CC(C)(C)c1nc(SCC(=O)NCc2ccco2)c2ccccc2n1 | 44.2%
CC1CCN(C(=O)c2[nH]cnc2C(=O)NCc2ccc(CNC(=O)OC(C)(C)C)cc2)CC1 | 55.2%
O=C(Nc1cccc(C(F)(F)F)c1)C1Cc2c(-c3cccc(F)c3)ccnc2O1 (stereo not drawn) | 18.4%
C=C1CCN([C@@H](CC(C)C)C(=O)NCc2ccccc2)S(=O)(=O)c2ccccc21 | 12.9%
FC(F)(F)C1CC(c2cccs2)Nc2ncnn21 (stereo not drawn) | 46%
C/C(=N\N=c1/sc2ccccc2n1C)c1ccccn1 | 23.1%
C#CCOc1nc(C)cc(C)c1S(=O)(=O)c1ccccc1C | 25.9%
O=C(CCC(=O)Nc1ccccc1Cl)NN=C1CCCC1 | 67.6%
CC(Nc1ccc2ccccc2c1)C(=O)N/N=C/c1ccncc1 (stereo not drawn) | 45.8%
CCOC(=O)C1(Cc2cccc(F)c2)CCN(Cc2ccon2)CC1 | 61.1%
CC(=O)C(C(c1ccccc1)N1CCCc2ccccc21)N1CCOCC1 (stereo not drawn) | 54%

SMILES | inhibition
CCOc1ccccc1N1CCN(C(=O)c2ccncc2)CC1 | -22.8%
Nc1cc(S(=O)(=O)O)cc([N+](=O)[O-])c1O | 74.8%
CCOC(=O)C1=C(O)C(=O)N(c2ccccc2)C1c1cccc([N+](=O)[O-])c1 (stereo not drawn) | 26.5%
COc1ccc(C(=O)COC(=O)C(CCSC)NS(=O)(=O)c2ccc(Cl)cc2)cc1 (stereo not drawn) | -2.36%
O=C(NNC(=O)C1CCN(c2ncccn2)CC1)c1ccc(F)cc1 | 26.5%
Cc1ccc(Cl)c(NC(=O)CSc2cccc[n+]2[O-])c1Cl | -8.97%
O=[N+]([O-])c1ccc(Nc2nc(NC3CCCCC3)nc(N3CCCC3)n2)cc1 | 25.6%
CCCCN(c1ccccc1)S(=O)(=O)c1ccc2c(c1)CCN2C(=O)CCC(=O)O | 8.36%
O=C1CCCN1CCCNC(=S)Nc1ccc(Cl)cc1Cl | 19.7%
CSc1ncccc1C(=O)OCC(=O)NC1CCCCC1 | 56.7%
CCc1ccc(OC(=O)CN2C(=O)c3ccccc3C2=O)cc1 | 76.9%
CCn1c(SCC(=O)c2ccccc2)nnc1-c1cccs1 | 45.2%
O=C(NC1CC1)c1ccc(COc2ccc(F)cc2)o1 | 23.1%
COC(=O)Cc1ccc(NC(=S)NCCCO)cc1 | 49.7%
COC/C=C/C1=CC2=CC(=O)C(C)(OC(=O)c3cnc4ccccc4n3)C(=O)C2=CN1Cc1ccc(OC)cc1 (stereo not drawn) | 66.7%
CC(C(=O)N1CCN(c2ccc(Cl)cc2)CC1)c1ncc(C(F)(F)F)cc1Cl (stereo not drawn) | -2.5%
O=C(c1cccc(F)c1)N1CCN(c2ccc([N+](=O)[O-])c(N3CCCCC3)c2)CC1 | 33.3%
Cc1cc(=O)n2nc(N3CCCC(C(=O)N4CCOCC4)C3)sc2n1 (stereo not drawn) | 17%
O=C(O)c1ccccc1CSc1ccccn1 | 101%
